This note sets out measurements from PubChem BioAssay AID1645850 (National Center for Advancing Translational Sciences (NCATS), 2021).

Results filed as inconclusive are left out. The source made the active and inactive calls. Calls follow the shape of the dose curve; as a rule, active = well fitted curve in the direction sought with a large enough effect in the repeat runs; inconclusive = weak or mixed curves, or another doubt; inactive = no such curve, though single readings can be large or run the other way.

This experiment in a line: Comparison of Janus kinase inhibitors to block the type I interferon pathway in human skeletal muscle cells: CTG Counterscreen. From the text:
Assay Submitter (PI): Travis B. Kinder Ph.D.
National Center for Advancing Translational Sciences (NCATS)
The family of Janus kinases (JAK1, JAK2, JAK3, TYK2) mediate signal transduction from cytokine receptors through phosphorylation and activation of intracellular signaling pathways and transcription factors. Small molecule antagonists of JAKs (jakinibs) have been developed with varying selectivity for the use in malignancies and immune regulation. […] We have assayed a library of 48 jakinibs for their ability to inhibit the JAK1/TYK2-dependent type I interferon (IFN) - major histocompatibility complex (MHC) class I pathway in human skeletal muscle cells genome-engineered to fuse a pro-luminescent HiBiT peptide to endogenous MHC class I.
The assay utilized CRISPR/Cas9 genome-engineered immortalized human myoblasts, C25cl48, where a pro-luminescent reporter HiBit was fused to the C-terminus of endogenous MHC class I allele HLA-B*08:01 (HLA-B HiBit myoblasts) (Kinder et al., 2020). […] After 24 hrs of treatment, cells were assayed by CellTiter-Glo Luminescent Cell Viability Assay (Promega) and luminescence measured by a ViewLux 1430 Ultra HTS (Perkin Elmer). […]
7; Detector; 5 sec; Measure luminescence with ViewLux 1430 Ultra HTS (Perkin Elmer). […]
Background: Counterscreens check selectivity or assay interference.

Consider `CC(C)(O)/C=C\C(=O)[C@](C)(O)[C@H]1[C@H](O)C[C@]2(C)[C@@H]3CC=C4[C@@H](C=C(O)C(=O)C4(C)C)[C@]3(C)C(=O)C[C@@]12C`, for which the outcome was inactive.
In the case of `CC1CCCCCC(=O)c2c(O)cc(O)cc2CC(=O)O1` (configuration not stated) it was “inactive”.
